Measured values reported in PubChem BioAssay AID1851 (National Center for Advancing Translational Sciences (NCATS), 2009).
“And” between values parts separate entries of the source, which are not always exact repeats. Equal values may be shown once. In all, about 16,000 compounds went through this assay and about 2,600 (16%) were called active. Another 20% or so got no clear call; they are omitted. Calls follow the shape of the dose curve; as a rule, active = well fitted curve in the direction sought with a large enough effect; inconclusive = small, poorly fitted or top-dose-only effect, or effect the other way; inactive = no such curve, though single readings can be large or run the other way. A selection follows.

What follows are compounds tested against Cytochrome P450 2D6 (Homo sapiens) (UniProt P10635) (assay: Cytochrome panel assay with activity outcomes). Settings: recombinant CYP, pro-luciferin dealkylation, luminescence, p450-cyp2d6; series mostly up to 57.1 µM; activity, negative = inhibition: at the top concentration.
% is scaled to controls: 0 for no effect and ±100 for the full control effect.

Sequence of Cytochrome P450 2D6 (Homo sapiens) (P10635 whole entry, looked up): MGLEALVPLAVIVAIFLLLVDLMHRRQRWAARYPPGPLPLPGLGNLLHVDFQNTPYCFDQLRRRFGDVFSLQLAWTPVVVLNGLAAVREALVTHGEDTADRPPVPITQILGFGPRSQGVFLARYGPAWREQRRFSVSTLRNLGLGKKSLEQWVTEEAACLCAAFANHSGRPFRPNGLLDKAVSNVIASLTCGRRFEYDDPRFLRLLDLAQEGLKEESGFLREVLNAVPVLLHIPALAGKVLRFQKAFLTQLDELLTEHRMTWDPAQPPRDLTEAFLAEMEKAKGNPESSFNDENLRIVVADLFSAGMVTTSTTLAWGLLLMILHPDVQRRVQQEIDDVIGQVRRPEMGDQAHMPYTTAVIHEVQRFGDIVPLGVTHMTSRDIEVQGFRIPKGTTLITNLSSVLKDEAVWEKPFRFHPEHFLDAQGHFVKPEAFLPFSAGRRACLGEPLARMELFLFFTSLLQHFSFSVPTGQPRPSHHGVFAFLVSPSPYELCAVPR

Structure (SMILES)	activity, negative = inhibition	AC50
COc1ccc2[nH]cc(CCNc3nc(-c4cccnc4)nc4ccccc34)c2c1	–	6.31 µM (active)
COc1ccc(Sc2ccc(NC(=O)c3ccccc3Cl)cc2C#N)cc1	-7.88% (inactive)	–
Cc1ccc(-c2ccc(/C=N/NC(=S)Nc3ccccc3)o2)cc1[N+](=O)[O-]	5.91% (inactive)	–
NCCCCCc1nnc(SCc2ccc(Cl)cc2Cl)o1	–	1.41 µM (active)
COc1cccc(C2=NOC(C(=O)NCCN3CCOCC3)C2)c1 (centres undefined)	-13.5% (inactive)	–
O=C(c1ccncc1)N1CCC2(CC1)CCN(C(c1ccccc1)c1ccccc1)CC2	–	3.16 µM (active)
O=C(O)Cc1cc(Cl)ccc1O	16.8% [at 11.4 µM] (inactive)	–
Cc1cccc2c1Oc1ccccc1[C@@H]2NC(=O)c1ccc([N+](=O)[O-])cc1	13.1% [at 11.4 µM] (inactive)	–
O=C(c1ccco1)N1CCC[C@@]2(CCN(C(c3ccccc3)c3ccccc3)C2)C1	–	3.16 µM (active)
CC(=O)NCc1c(Cl)cccc1-n1cccc1	-25.8% (inactive)	–
N#Cc1c(N)nc2c(c1-c1cccc(O)c1)CCCCCC2	-22.4% (inactive)	–
CCOC(=O)Cc1csc(NC(=S)NC(=O)c2ccc(F)cc2)n1	3.85% (inactive)	–
Cc1cccc(C)c1NC(=O)CCN1C(=O)C2C3CCC(C3)C2C1=O (centres undefined)	-0.973% (inactive)	–
Cn1c(-c2ccc3c(c2)OCO3)cnc1NCc1ccccc1	–	0.794 µM (active)
COc1ccc(-n2c(=O)c(CCc3ccccc3)nc3cncnc32)cc1	-18.1% (inactive)	–
Cc1cc(NC(=O)C2CCCC2)n(-c2nc3ccccc3[nH]2)n1	-10.9% (inactive)	–
Cc1ccccc1-c1cc(NCc2cccnc2)ncn1	-18.7% (inactive)	–
COC(=O)c1[nH]c2cc(OC)ccc2c1NC(=O)CCN1CCSCC1	-12.3% (inactive)	–
COC(=O)C(NNc1ccccc1)(NC(=O)c1ccccc1F)C(F)(F)F (centres undefined)	-16.1% (inactive)	–
O=C(c1cc(C(F)(F)F)cc(C(F)(F)F)c1)N1CCC2(CCCN(Cc3nccs3)C2)CC1	14.6% (inactive)	–
COc1ccccc1/C=C/C(=O)c1c2c(c(C)[nH]c1=O)CCCC2	-1.51% (inactive)	–
O=[N+]([O-])c1cc(/C=N/O)ccc1SCc1ccccc1	16% (inactive)	–
O=C(Nc1cccc(F)c1)N1CCC2(CC1)CCN(C(=O)c1cnccn1)CC2	-1.26% (inactive)	–
CC(C)(C)OC(=O)[C@H]([C@@H]1N[C@@H](C(=O)O)C(C)(C)S1)N1C(=O)c2ccccc2C1=O	13.9% [at 11.4 µM] (inactive)	–

Structure (SMILES)	activity, negative = inhibition	AC50
OCCN1CCN(CCOc2cccc(Cl)c2)CC1	–	5.01 µM (active)
NCCS(=O)O	7.44% (inactive)	–
CC(C)=CCC/C(C)=C/CO/N=C1/C[C@@H](O)[C@@H](O)[C@@H]2[C@H]3C(=O)N(c4ccc(F)cc4F)C(=O)[C@@H]3CC[C@H]12	6.74% [at 11.4 µM] (inactive)	–
Brc1ccc(-c2csc(N3CCC(c4ccccc4)C3)n2)cc1 (centres undefined)	-13.3% (inactive)	–
O=C1CC(=Nc2ccccc2)NN1c1ccccc1	-10.4% (inactive)	–
O=C1NC(=O)C(c2ccccc2[N+](=O)[O-])=C1Nc1ccc(O)c(Cl)c1	2.19% (inactive)	–
COc1ccc(NC2=NC(=S)N(c3ccc(C)cc3)C23CCCCC3)cc1	23% (inactive)	–
COC(=O)CCSc1cc([N+](=O)[O-])cc2c1c(C1OCCS1)nn2-c1ccccc1 (centres undefined)	–	12.6 µM (active)
O=C(CN1C(=O)c2ccccc2C1=O)NC1(C(=O)O)CCCC1	2.83% [at 11.4 µM] (inactive)	–
Fc1ccc(-c2cn3cc(C(F)(F)F)cc(Cl)c3n2)cc1	-24.8% (inactive)	–
Cc1cc(NC(=O)COC(=O)c2ccc(NS(=O)(=O)c3ccc(C)c(C)c3)cc2)no1	-14.2% (inactive)	–
COc1ccc(-n2nnnc2-c2cn(C)nc2C(F)(F)F)cc1	-7.4% (inactive)	–
CC1(C)Cc2c(C#N)c(SCc3ccccc3)nc(N3CCOCC3)c2CO1	-9.2% (inactive)	–
CN(C)c1ccc(-c2nc(-n3ccnc3)c3ccccc3n2)cc1	–	7.94 µM (active)
C[C@@H]1c2ccccc2CN1CC1=NCCN1	-9.96% (inactive)	–
COCCn1c(=O)c(-c2cc(F)cc(F)c2)nc2cnc(N3CCOCC3)nc21	9.89% (inactive)	–
Cc1cc(C)n2nc(SCc3cc(=O)oc4ccc5ccccc5c34)nc2n1	-9.53% (inactive)	–
Cc1ccc(OCCCC(=O)Nc2ccccc2C(F)(F)F)cc1	-17.2% (inactive)	–
C=C1CC[C@H](O)C/C1=C/C=C1\CCC[C@]2(C)[C@H]1CC[C@H]2[C@@H](C)/C=C\[C@@H](C)C(C)C	1.8% [at 25.6 µM] (inactive)	–
COc1ccc(NC(=O)C2CCN(C(=O)c3cccs3)CC2)c(OC)c1	16.9% (inactive)	–
CC(=O)NNC(=O)N1Cc2ccccc2Oc2ccc(Cl)cc21	–	6.31 µM (active)
CCc1c(O)c2c(c(O)c1C(C)=O)C(=O)c1c(cc(O)c(C(=O)O)c1C(=O)O)C2=O	0.869% [at 11.4 µM] (inactive)	–
Cc1ccc2c(c1)N(CCC(=O)NCc1ccc3c(c1)OCO3)C(=O)CO2	–	14.1 µM (active)
Clc1cccc(Oc2cnc3ccccc3n2)c1	-2.63% (inactive)	–

Structure (SMILES)	activity, negative = inhibition	AC50
COc1ccccc1CNC(=O)CCCn1c(=O)c2ccccc2n(CC(=O)NC2CCCC2)c1=O	-29.3% (inactive)	–
O=C(O)c1cc(C(=O)O)nc(C(=O)O)c1	0.571% [at 11.4 µM] (inactive)	–
CN=C(NC#N)Nc1ccc(C2=NNC(=O)C[C@@H]2C)cc1	-20.2% (inactive)	–
CNc1ncnc2c1ncn2[C@H]1C[C@H](OP(=O)(O)O)[C@H](COP(=O)(O)O)O1	–	5.01 µM (active)
Cc1nc2cccc([N+](=O)[O-])c2n1CCCN(C)C	3.67% [at 11.4 µM] (inactive)	–
O=C1CCN(S(=O)(=O)c2ccccc2)N1	-21.2% (inactive)	–
COc1cc(/C=N/NC(=O)c2cccs2)ccc1OCc1ccccc1	-7.01% (inactive)	–
CCC(CC)C(=O)Nc1c2c(nn1-c1ccc(OC)cc1)CS(=O)(=O)C2	13.1% (inactive)	–
CN(C)S(=O)(=O)c1ccc(C(=O)Nc2ccc(CN3CCCC3)cc2)cc1	–	2.51 µM (active)
COc1ccccc1NC(=O)CCN1C(=O)C2CC=C(Cl)CC2C1=O (centres undefined)	21.9% (inactive)	–
COc1cccc(Cn2c(=O)c(-c3cn(C)c4ccccc34)nc3cncnc32)c1	0.612% (inactive)	–
O=C(c1cccc(F)c1)N1CCC2(CCN(Cc3cc(C(F)(F)F)cc(C(F)(F)F)c3)CC2)CC1	0.176% (inactive)	–
COc1cc(NC(=O)c2cc3nc(-c4ccccc4)cc(-c4ccccc4)n3n2)cc(OC)c1OC	14.1% (inactive)	–
O=S(=O)(Nc1ccc(Cc2ccncc2)cc1)c1ccc(Br)cc1	–	0.631 µM (active)
CC(C)(C)C(=O)Nc1nnc(SCC(=O)NCc2cccs2)s1	-6.28% (inactive)	–
OCCCCNCc1ccc(OCc2ccccc2Cl)cc1	–	3.55 µM (active)
CCOC(=O)N1CCN(C(=O)c2ccc3nc(SCc4ccc(F)cc4)n(C)c3c2)CC1	-13.8% (inactive)	–
COC(=O)[C@@H]1CC[C@H](C)[C@@H](c2ccc(C)cc2)N1C(=O)c1ccc(/C=N\O[C@@H](C)c2cn([C@H]3COC[C@H]3O)nn2)cc1	-10% [at 11.4 µM] (inactive)	–
CCCCCCC(C)n1cc(C(C)=O)c(=O)[nH]c1=O (centres undefined)	-5.37% (inactive)	–
Cn1cccc1C(=O)N1CCC2(CCCN(Cc3ccc(C#N)cc3)C2)CC1	-1.96% (inactive)	–
CCOc1ccc(C2=Nn3c(nnc3-c3ccco3)SC2)cc1	-6.18% (inactive)	–
CC1=C(C(=O)Nc2cccnc2)C(c2cccnc2)n2nc(-c3cccs3)nc2N1 (centres undefined)	11.8% (inactive)	–
CCSc1nnc2n(N)c(=O)c3ccccc3n12	-7.64% (inactive)	–
CCOC(=O)Cc1cc(=O)n2[nH]c(C)c(-c3ccccc3)c2n1	-5.14% (inactive)	–

Structure (SMILES)	activity, negative = inhibition	AC50
COCCn1c(=O)c(-c2cc(F)cc(F)c2)nc2cnc(Oc3cccc(Cl)c3)nc21	-0.734% (inactive)	–
C[C@@H](c1ccccc1)N1C(=O)[C@H]2[C@@H]3[C@H](O)[C@H](O)CC(=O)[C@H]3CC[C@H]2C1=O	12.3% [at 11.4 µM] (inactive) and 1.84% [at 11.4 µM] (inactive)	–
O=C(c1ccco1)N(CCC(c1ccccc1)c1ccco1)Cc1ccco1 (centres undefined)	-23.7% (inactive)	–
CCOC(=O)c1[nH]c(C)c(/C(O)=C2\C(=O)C(=O)N(CCN3CCOCC3)C2c2cccs2)c1C (centres undefined)	-7.66% (inactive)	–
Cc1cc(-c2n[nH]c(=S)o2)c(C)n1-c1ccccc1	-6.27% (inactive)	–
COc1ccccc1CNc1ccnc(-c2ccccc2OC)n1	–	1.58 µM (active)
COc1ccc(NC(=O)N2CC[C@@]3(CCCN(C(=O)c4c(C)noc4C)C3)C2)cc1	18.1% (inactive)	–
Nc1ncnc2c1ncn2[C@@H]1O[C@@H](C(=O)NC2CC2)[C@H](O)[C@@H]1O	2.36% (inactive)	–
O=C(O)/C=C/c1cn(-c2ncc(C(F)(F)F)cc2Cl)c2ccccc12	14.4% (inactive)	–
CCCN(C/C=C\I)[C@@H]1CCc2cccc(O)c2C1	5.27% (inactive)	–
CCc1ccccc1N1C(=O)c2cccc3c(N4CCOCC4)c([N+](=O)[O-])cc(c23)C1=O	2.74% (inactive)	–
Clc1ccc(-c2nnc(-c3ccco3)o2)cc1	-8.43% (inactive)	–
Cc1noc(C)c1C(=O)N1CCC[C@@]2(CCN(C(=O)Nc3cccc(F)c3)C2)C1	1.31% (inactive)	–
Nc1cc(=O)[nH]c(SCC(=O)Nc2ccc(S(=O)(=O)N3CCOCC3)cc2)n1	-25.6% (inactive)	–
COC(=O)[C@@H]1C[C@H]1[C@@H](NC(=O)c1cc(C)nn1C)c1ccccc1	–	12.6 µM (active)
CN1CCN(c2ncc3nc(-c4ccc(Cl)cc4)c(=O)n(Cc4cccs4)c3n2)CC1	-9.03% (inactive)	–
COc1cccc(-c2nccc(NCc3ccccc3)n2)c1	–	1 µM (active)
O=c1[nH][nH]cc1C=Nc1ccccc1O	-5.68% (inactive)	–
N#Cc1c(-c2ccccc2)nc(-c2ccccc2)[nH]c1=O	8.25% (inactive)	–
COc1ccc(NC(=O)N2CC[C@@]3(CCCN(C(=O)c4cccn4C)C3)C2)cc1	13.3% (inactive)	–
COC(=O)C1=C(N)N(c2ccccc2C(F)(F)F)C2=C(C(=O)CCC2)C1c1ccc2c(c1)OCO2 (centres undefined)	–	28.2 µM (active)
Cc1c(Br)c([N+](=O)[O-])nn1C(C)C(=O)Nc1nccs1 (centres undefined)	-25.7% (inactive)	–
